The text below walks through data of PubChem BioAssay.

Experiment [1] is described as follows: compounds binding Alexa647 anti-His antibody – biochemical, small-molecule microarray, 635 nm fluorescence, artefact control for SMM control protein annotation, primary screen (AID 1128).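 Also: score merges feature fluorescence with signal-to-noise for each printed compound spot.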 To be noted: higher = more signal.
For experiment [2], the system named is Human papillomavirus type 1a E7 protein (residues 1-88). As to the kind of experiment: HPV1a E7 small-molecule binders, primary screen, biochemical, small-molecule microarray, residues 1-88, 635 nm (AID 1129). The note with it: small-molecule microarray binding, fluorescence 635 nm; higher = more signal.
The target of experiment [3] is Focal adhesion kinase 1 (Homo sapiens) (UniProt Q05397). Description: PTK2 protein binding on printed compound slides – biochemical, small-molecule microarray, 635/667 nm fluorescence, BSA, DTT, primary screen (AID 1130).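 Also: composite of spot emission at 667 nm and signal to noise over triplicate slides.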 The note with it: 635 nm fluorescence, higher = more signal.
Experiment [4] has as its system Fibrinogen (Alexa647-labelled). Description: Alexa647-fibrinogen binding to printed small molecules – biochemical, small-molecule microarray, 635/667 nm fluorescence, artefact control for SMM control-protein annotation, profiling panel (AID 1131).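 Also: z-score merges 667 nm fluorescence with per-spot signal-to-noise over triplicate slides.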 To be noted: fibrinogen-A647 binding fluorescence, higher = more signal.
Experiment [5] concerns the target Follistatin (Homo sapiens) (UniProt P19883). Description: FST protein binding to printed compounds – biochemical, small-molecule microarray, 635/667 nm fluorescence, primary screen (AID 1132). To be noted: 635 nm fluorescence, higher = more signal.
Experiment [6] deals with Fibroblast growth factor 2 (Homo sapiens) (UniProt P09038). Description: basic fibroblast growth factor binding to printed compounds – biochemical, small-molecule microarray, 635/667 nm fluorescence, primary screen (AID 1133). The note with it: FGF2, fluorescence 635/667, higher = more signal.
A short description of experiment [7]: JC-1 mitochondrial potential readout, lung cancer cells – cell-based, A549, JC-1 fluorescence, basal, 24 h, 100 nL, profiling panel (AID 1138).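 Also: A549 lung adenocarcinoma cells under basal conditions with no added stimulus; test concentration not given here.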 The note with it: higher = more signal.
Experiment [8] deals with Lefty1. As to the kind of experiment: Lefty1 protein binding to printed compounds – biochemical, small-molecule microarray, 635/667 nm fluorescence, primary screen (AID 1139). The note with it: fluorescence 635/667, higher = more signal.
Experiment [9] relates to wheat germ agglutinin (Triticum aestivum), Alexa647-labelled. As to the kind of experiment: Alexa647-WGA lectin binding to printed small molecules – biochemical, small-molecule microarray, 635/667 nm fluorescence, artefact control for SMM control-protein annotation, profiling panel (AID 1140).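 Also: score merges 667 nm feature emission with signal to noise over triplicate slides.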 The note with it: WGA-A647 binding, 635 nm fluorescence, higher = more signal.
The target of experiment [10] is Luciferin 4-monooxygenase (Photinus pyralis) (UniProt P08659). Description: inhibition of purified Photinus pyralis luciferase – biochemical, luminescence, purified enzyme, 2006 set, primary screen (AID 1141).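 Also: cell-free assay with purified firefly luciferase at 100 ng per well in PBS; test concentration not given here.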 To be noted: purified firefly luciferase, SteadyGlo luminescence, 30 min; higher = more signal, called active from +8 up or from −8 down.
Experiment [11] relates to Wnt5a (protein binding on small-molecule microarray). As to the kind of experiment: small molecules binding Wnt5a protein – biophysical, small-molecule microarray, 635/667 nm fluorescence, primary screen (AID 1142).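 Also: fluorescence read at 667 nm with signal to noise per printed feature.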 To be noted: 635 nm fluorescence, higher = more signal.
Experiment [12] can be described thus: ATP-based viability of Huh7 replicon cells – cell-based, CellTiter-Glo luminescence, basal, 48 h, cytotoxicity control for HCV replication inhibitor project, primary screen (AID 1143).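 Also: Huh7 hepatoma cells carrying a hepatitis C replication reporter with no stimulus; test concentration not given here.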 To be noted: higher = more signal, called active from +8 up or from −8 down. For orientation: Replicon systems follow genome replication, usually without infectious particles.
The nature of experiment [13]: Pseudomonas biofilm growth suppression – PAO1 strain, BacTiter-Glo luminescence, LB-PBS, primary screen (AID 1144). To be noted: P. aeruginosa PAO1 biofilm, 12 h, higher = more signal.
Experiment [14] in a line: basal CRE-LacZ reporter activity in PC12 – cell-based, unstimulated, primary screen (AID 1145). To be noted: no forskolin, luminescence, 4.5 h, higher = more signal, called active from +8 up or from −8 down.
Experiment [15] can be described thus: forskolin-driven CRE-LacZ activity in PC12 – cell-based, CRE-LacZ reporter, forskolin-stimulated, primary screen (AID 1146).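 Also: PC12 cells with 6xCRE LacZ reporter stimulated by forskolin 10 µM; beta-galactosidase reporter signal reflecting CREB driven transcription.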 The note with it: luminescence, 4.5 h, higher = more signal, called active from +8 up or from −8 down.
Experiment [16] addresses Streptavidin (Streptomyces avidinii) (UniProt P22629). Description: compounds binding control protein streptavidin – biophysical, small-molecule microarray, 635/667 nm fluorescence, artefact control for SMM compound annotation, primary screen (AID 1147).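 Also: signal reflects streptavidin binding to arrayed compounds as a control protein.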 The note with it: higher = more signal.
Experiment [17] in a line: probe aInhba binding on compound microarray – biochemical, small-molecule microarray, 635/667 nm fluorescence, primary screen (AID 1148).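 Also: score merges 667nm spot fluorescence with signal-to-noise for antibody binding to printed compounds.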 To be noted: higher = more signal.
Experiment [18] has as its target Torsin-1A (Homo sapiens) (UniProt O14656). As to the kind of experiment: TOR1A wild-type binding on microarray – cell lysate, small-molecule microarray, lysate, 635/667 nm, primary screen (AID 1149). To be noted: COS7 hTOR1A-WT lysate, 635 nm fluorescence, higher = more signal.
Experiment [19] has the same target. Description: torsin A mutant lysate binding on microarrays – cell lysate, small-molecule microarray, COS7 lysate, 635/667 nm fluorescence, primary screen (AID 1150).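 Also: score pools 667 nm emission and signal to noise measuring lysate protein binding.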 To be noted: COS7 hTOR1A mutant lysate, 635 nm fluorescence, higher = more signal.
Experiment [20] concerns Sonic hedgehog protein (Shh). Description: Sonic hedgehog microarray binding compounds – biochemical, small-molecule microarray, 635/667 nm fluorescence, primary screen (AID 1151).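 Also: Shh protein binding to compounds spotted on small-molecule microarray slides; score combines spot fluorescence intensity with signal-to-noise across triplicate slides.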 The note with it: 635 nm fluorescence, higher = more signal.

The source made the active and inactive calls. Unless noted, no rule for the calls is given here.

Sequence of Luciferin 4-monooxygenase (Photinus pyralis) (P08659 whole entry, looked up): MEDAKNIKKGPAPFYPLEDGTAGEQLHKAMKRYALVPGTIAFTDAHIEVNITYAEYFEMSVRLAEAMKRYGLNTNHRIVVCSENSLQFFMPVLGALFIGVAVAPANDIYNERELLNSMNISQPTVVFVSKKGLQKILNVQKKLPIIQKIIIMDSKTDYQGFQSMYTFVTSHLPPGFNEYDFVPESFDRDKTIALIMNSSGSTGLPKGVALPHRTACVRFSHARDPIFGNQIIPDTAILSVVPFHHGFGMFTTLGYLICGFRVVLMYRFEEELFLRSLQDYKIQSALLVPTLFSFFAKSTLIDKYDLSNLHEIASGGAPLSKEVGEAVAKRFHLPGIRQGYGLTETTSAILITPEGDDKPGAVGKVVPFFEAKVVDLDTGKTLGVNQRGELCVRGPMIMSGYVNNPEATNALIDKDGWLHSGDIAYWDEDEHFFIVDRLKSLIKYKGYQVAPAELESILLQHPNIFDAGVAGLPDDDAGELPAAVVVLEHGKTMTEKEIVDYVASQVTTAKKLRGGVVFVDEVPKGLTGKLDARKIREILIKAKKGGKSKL
Sequence of Focal adhesion kinase 1 (Homo sapiens) (Q05397 whole entry, looked up): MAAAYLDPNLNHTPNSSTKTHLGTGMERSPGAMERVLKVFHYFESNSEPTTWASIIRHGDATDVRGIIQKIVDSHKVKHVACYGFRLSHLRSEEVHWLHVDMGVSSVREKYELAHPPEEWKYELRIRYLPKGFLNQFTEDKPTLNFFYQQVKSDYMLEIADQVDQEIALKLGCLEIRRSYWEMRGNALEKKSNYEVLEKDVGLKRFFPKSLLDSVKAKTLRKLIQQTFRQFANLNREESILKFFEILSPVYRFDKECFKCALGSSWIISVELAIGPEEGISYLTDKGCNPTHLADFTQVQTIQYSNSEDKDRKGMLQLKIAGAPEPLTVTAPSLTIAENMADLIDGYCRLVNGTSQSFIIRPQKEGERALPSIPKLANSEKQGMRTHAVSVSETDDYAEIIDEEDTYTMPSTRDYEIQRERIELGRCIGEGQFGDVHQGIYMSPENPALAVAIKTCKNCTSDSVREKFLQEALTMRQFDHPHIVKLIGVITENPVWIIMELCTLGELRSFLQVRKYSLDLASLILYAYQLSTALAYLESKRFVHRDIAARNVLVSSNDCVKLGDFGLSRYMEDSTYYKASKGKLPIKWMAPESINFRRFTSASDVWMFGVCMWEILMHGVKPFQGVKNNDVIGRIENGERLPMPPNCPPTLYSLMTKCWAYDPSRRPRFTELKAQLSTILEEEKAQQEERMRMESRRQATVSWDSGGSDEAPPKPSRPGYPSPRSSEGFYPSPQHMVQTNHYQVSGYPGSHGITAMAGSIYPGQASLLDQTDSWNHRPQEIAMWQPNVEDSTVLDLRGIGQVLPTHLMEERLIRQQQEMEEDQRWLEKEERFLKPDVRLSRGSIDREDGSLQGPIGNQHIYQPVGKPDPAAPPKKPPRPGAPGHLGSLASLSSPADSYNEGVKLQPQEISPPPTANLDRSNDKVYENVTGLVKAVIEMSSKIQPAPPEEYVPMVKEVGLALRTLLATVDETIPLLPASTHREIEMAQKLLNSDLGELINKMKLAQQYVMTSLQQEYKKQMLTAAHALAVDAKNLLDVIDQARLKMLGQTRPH
Sequence of Fibroblast growth factor 2 (Homo sapiens) (P09038 whole entry, looked up): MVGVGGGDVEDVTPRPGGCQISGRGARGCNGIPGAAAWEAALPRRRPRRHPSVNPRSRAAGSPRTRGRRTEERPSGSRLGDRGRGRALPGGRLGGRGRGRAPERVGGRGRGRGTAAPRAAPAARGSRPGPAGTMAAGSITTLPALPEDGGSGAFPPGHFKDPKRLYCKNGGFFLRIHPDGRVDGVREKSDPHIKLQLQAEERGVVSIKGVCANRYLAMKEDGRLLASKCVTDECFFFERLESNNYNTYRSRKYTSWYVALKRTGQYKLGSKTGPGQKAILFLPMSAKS
Sequence of Follistatin (Homo sapiens) (P19883 whole entry, looked up): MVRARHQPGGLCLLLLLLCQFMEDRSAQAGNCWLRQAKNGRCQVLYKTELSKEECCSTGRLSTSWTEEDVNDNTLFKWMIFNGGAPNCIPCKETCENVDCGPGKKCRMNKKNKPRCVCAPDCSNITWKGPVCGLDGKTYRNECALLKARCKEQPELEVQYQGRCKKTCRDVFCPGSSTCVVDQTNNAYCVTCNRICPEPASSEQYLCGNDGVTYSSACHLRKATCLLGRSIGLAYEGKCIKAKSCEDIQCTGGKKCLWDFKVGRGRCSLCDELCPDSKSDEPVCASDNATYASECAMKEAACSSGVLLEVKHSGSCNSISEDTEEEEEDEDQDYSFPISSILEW
Sequence of Streptavidin (Streptomyces avidinii) (P22629 whole entry, looked up): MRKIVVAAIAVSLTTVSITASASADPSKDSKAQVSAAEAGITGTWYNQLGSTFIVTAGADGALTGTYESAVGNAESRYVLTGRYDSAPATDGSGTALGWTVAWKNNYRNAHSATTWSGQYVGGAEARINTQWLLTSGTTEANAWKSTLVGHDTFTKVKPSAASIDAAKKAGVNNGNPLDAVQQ
Sequence of Torsin-1A (Homo sapiens) (O14656 whole entry, looked up): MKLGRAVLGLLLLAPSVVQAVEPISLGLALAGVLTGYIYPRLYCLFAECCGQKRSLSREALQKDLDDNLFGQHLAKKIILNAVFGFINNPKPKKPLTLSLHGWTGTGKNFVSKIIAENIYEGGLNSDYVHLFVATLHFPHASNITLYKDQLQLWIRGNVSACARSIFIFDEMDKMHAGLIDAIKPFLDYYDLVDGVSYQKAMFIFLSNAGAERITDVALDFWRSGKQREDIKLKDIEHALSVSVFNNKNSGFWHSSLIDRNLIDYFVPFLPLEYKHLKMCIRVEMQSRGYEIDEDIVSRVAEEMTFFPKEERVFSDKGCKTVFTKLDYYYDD

Take `O=C(NCc1ccccc1)[C@@]1(Cc2ccccc2)COC(c2ccc(OCCCO)cc2)=N1`: the composite z-score was 2.46 in [1]; 1.17 in [2]; 0.773 in [3]; 0.838 in [4]; 0.0985 in [5]; -0.238 in experiment [6]. Further, the composite z-score in [8] is -0.554; in experiment [9], 0.449; in experiment [11] it was 0.369; in [16], 0.191; in experiment [17], -0.0087; in experiment [18] it was -0.0265. The composite z-score in experiment [19] was 0.737; in experiment [20], -0.587. Also, the z-score is -1.56 in experiment [7]; -0.603 (inactive) in experiment [10]; -4.7 (inactive) in experiment [12]; -0.607 (inactive) in experiment [13]; -0.0157 (inactive) in [14]; -1.27 (inactive) in [15].
Regarding `O=C1O[C@@H](c2ccccc2)[C@@H](c2ccccc2)N2[C@@H](c3ccc(OCCO)cc3)[C@]3(C(=O)Nc4ccc(C#CCCO)cc43)[C@@H](C(=O)N3CCN(c4ncccn4)CC3)[C@H]12`, the composite z-score in experiment [1] came out at 0.468; in [2] it was 1; in experiment [3], 0.341; in [4], 0.941; in [5], 1.34; in experiment [6], 0.331. Also, the composite z-score is 0.635 in experiment [8]; 1.2 in experiment [9]; 0.544 in experiment [11]; 0.509 in experiment [16]; 0.0403 in [17]; 0.376 in [18]. Moreover, the composite z-score in experiment [19] was found to be 0.5; in experiment [20], 1.93. Besides, the z-score in [7] was -0.0856; in [10] it was 0.47 (inactive); in experiment [12] it was -0.284 (inactive); in experiment [13], -0.132 (inactive); in experiment [14], 0.478 (inactive); in [15] it was 0.0989 (inactive).
In the case of `O=C1O[C@H](c2ccccc2)[C@H](c2ccccc2)N2[C@H]1[C@@H](C(=O)NC[C@H](O)c1ccccc1)[C@]1(C(=O)Nc3ccc(C#CC4=CCCCC4)cc31)[C@H]2c1ccc(OCCO)cc1`, the composite z-score in experiment [1] was found to be 0.879; in [2] it was 1.19; in [3], 0.73; in [4], 0.874; in experiment [5], 1.2; in experiment [6], 0.527. For the same compound, the composite z-score in [8] was 1.26; in [9], 0.944; in experiment [11] it was 0.271; in [16], 0.635; in [17], -0.0695; in experiment [18], 0.257. Further, the composite z-score in [19] is 0.705; in experiment [20], 1.11. For the same compound, the z-score in experiment [7] is -1.76; in experiment [10], -1.4 (inactive); in [12], -4.66 (inactive); in [13], -0.625 (inactive); in experiment [14], 0.0653 (inactive); in [15] it was -0.337 (inactive).
Turning to `CC(C)[C@H]1NC(=O)[C@@]23C(=O)N[C@@H](Cc4ccccc4)C2[C@H](C)[C@@]2(C)O[C@H]2C3/C=C/C/C=C\CNC(=O)[C@H](C)NC1=O` (stereo not given in full), the composite z-score is 0.661 in experiment [1]; -0.983 in experiment [2]; -0.67 in [3]; -0.908 in [4]; -0.412 in experiment [5]; 0.862 in [6]. Also, the composite z-score in experiment [8] is -0.62; in experiment [9] it was -1.03; in [11], -0.438; in experiment [16] it was -1.07; in [17], -0.151; in experiment [18], -0.96. Moreover, the composite z-score in experiment [19] worked out at 0.237; in [20] it was 0.203. Also, the z-score in [7] was -0.134; in experiment [10], -0.0632 (inactive); in experiment [12], -0.131 (inactive); in experiment [13], 0.0406 (inactive); in experiment [14], 0.306 (inactive); in [15], 0.289 (inactive).
With `Cc1ccc(S[C@]2(C(=O)NC3CC3)CC(=O)N(Cc3cc(C(F)(F)F)cc(C(F)(F)F)c3)[C@@H]2c2ccc(CO)cc2)cc1`, the composite z-score amounted to 1.79 in [1]; 0.489 in experiment [2]; 0.389 in experiment [3]; 0.182 in [4]; 1.2 in experiment [5]; 0.411 in experiment [6]. Moreover, the composite z-score was 0.821 in [8]; 0.31 in [9]; 0.134 in experiment [11]; -0.103 in experiment [16]; -0.128 in experiment [17]; -0.408 in experiment [18]. Further, the figures for the composite z-score in [19] and in [20] were 0.227 and 1.38, respectively. Besides, the z-score is 0.232 in experiment [7]; 1.22 (inactive) in [10]; -2.38 (inactive) in [12]; -1.59 (inactive) in experiment [13]; -0.374 (inactive) in [14]; 0.121 (inactive) in experiment [15].
